Inconclusive results are not listed. Activity calls are given as the source filed them. The calls were made as follows: active = hit-call score of the fitted dose curve at least 0.9, where 1 is the maximum; inconclusive = response in the unintended direction; inactive = score below 0.9.
What follows are compounds tested against human RAR-related Orphan Receptor beta (RORb), RORB (gene 6096) (UniProt Q92753) (assay: ATG_RORb_TRANS: Attagene TRANS-FACTORIAL HepG2 Assay for human RAR-related Orphan Receptor beta (RORb) (AID 2283010)).
Sequence of human RAR-related Orphan Receptor beta (RORb), RORB (gene 6096) (Q92753 whole entry, looked up, the tested form may be a part): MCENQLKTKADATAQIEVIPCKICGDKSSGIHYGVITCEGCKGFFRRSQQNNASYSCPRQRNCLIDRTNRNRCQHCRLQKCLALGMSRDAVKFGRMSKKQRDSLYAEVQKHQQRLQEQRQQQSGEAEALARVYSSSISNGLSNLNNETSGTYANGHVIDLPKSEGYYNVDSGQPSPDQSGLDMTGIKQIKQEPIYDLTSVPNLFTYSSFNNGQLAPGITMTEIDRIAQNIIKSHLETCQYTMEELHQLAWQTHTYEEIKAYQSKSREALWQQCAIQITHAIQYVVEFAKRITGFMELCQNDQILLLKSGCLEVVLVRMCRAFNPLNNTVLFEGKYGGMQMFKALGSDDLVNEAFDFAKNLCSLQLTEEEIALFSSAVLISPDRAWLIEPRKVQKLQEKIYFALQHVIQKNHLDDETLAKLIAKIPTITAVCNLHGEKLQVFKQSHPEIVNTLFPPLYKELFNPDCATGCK
Method in brief: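 Transfect HepG2 with multiple GAL4-UAS reporter transcription units; dose chemicals for 24 h; isolate RNA, reverse-transcribe and PCR-amplify reporter sequences; label, digest and resolve fragments by capillary electrophoresis; fit increases relative to DMSO.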
In the case of `CCCCCCCC=O`, the outcome was “inactive”.
`COCCOCCOC` was tested, and the outcome was “inactive”.
In the case of `O=C(O)Cc1ccccc1Nc1c(Cl)cccc1Cl`, the outcome was “inactive”.

The compounds below were run against human RAR-related Orphan Receptor gamma (RORg), RORC (gene 6097) (UniProt P51449) (assay: ATG_RORg_TRANS: Attagene TRANS-FACTORIAL HepG2 Assay for human RAR-related Orphan Receptor gamma (RORg) (AID 2283011)).
Sequence of human RAR-related Orphan Receptor gamma (RORg), RORC (gene 6097) (P51449 whole entry, looked up, the tested form may be a part): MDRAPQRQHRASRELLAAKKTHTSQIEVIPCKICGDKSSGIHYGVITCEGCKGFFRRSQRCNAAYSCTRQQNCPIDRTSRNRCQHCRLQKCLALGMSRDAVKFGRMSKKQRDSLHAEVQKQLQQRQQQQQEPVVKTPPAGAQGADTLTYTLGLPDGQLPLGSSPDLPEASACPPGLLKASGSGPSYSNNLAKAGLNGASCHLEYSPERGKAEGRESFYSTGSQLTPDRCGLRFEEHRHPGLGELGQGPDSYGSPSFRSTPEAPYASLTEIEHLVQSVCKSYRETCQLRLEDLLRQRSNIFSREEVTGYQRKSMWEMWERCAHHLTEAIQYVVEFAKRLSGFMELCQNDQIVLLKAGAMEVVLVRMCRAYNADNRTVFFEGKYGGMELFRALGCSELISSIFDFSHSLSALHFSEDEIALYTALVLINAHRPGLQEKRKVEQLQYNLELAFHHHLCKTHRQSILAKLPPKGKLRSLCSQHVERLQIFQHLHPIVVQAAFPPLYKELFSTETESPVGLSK
Method in brief: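 Activity is scored as increase in GAL4-UAS reporter mRNA over DMSO, detected by fluorescent RT-PCR and capillary electrophoresis in HepG2 cells transiently expressing a RORg-Gal4 chimera, 24 h after dosing.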
In the case of `Cc1cccc(C)c1O`, the outcome was “inactive”.
`O=[N+]([O-])C(CO)(CO)CO` was tested, and the outcome was “inactive”.
For `CNC(=O)[C@H]1O[C@@H](n2cnc3c(NCc4cc(Cl)ccc4OCc4cc(C)no4)ncnc32)[C@H](O)[C@@H]1N`, the outcome was “inactive”.
In the case of `CNCc1cc(F)ccc1Oc1ccc(Cl)c(Cl)c1`, the outcome was “inactive”.
With `Nc1ccc(S(=O)(=O)c2ccc(N)cc2)cc1` the outcome was “inactive”.
With `C[C@]12C=CC(=O)C=C1CC[C@@H]1[C@@H]2C(=O)C[C@@]2(C)[C@H]1CC[C@]2(O)C(=O)CO` the outcome was “inactive”.
For `Cc1ccc(C(C)C)c(O)c1`, the outcome was “inactive”.
In the case of `Cc1oc(-c2ccccc2)nc1CCOc1cccc2c1ccn2CCC(=O)O`, the outcome was “inactive”.
With `CC=Cc1ccc(O)c(OC)c1` the outcome was “inactive”.
For `CCOC(=O)C(C)(C)Oc1ccc(Cl)cc1`, the outcome was “inactive”.
`CC(C)c1ccc(C(=O)N=C(N)N)cc1S(C)(=O)=O` was tested, and the outcome was “inactive”.
In the case of `Cc1cc(NC(=O)C(=O)O)cc(C)c1Oc1ccc(O)c2c1CCC2`, the outcome was “inactive”.
For `Nc1ccc2c(c1)C(=O)c1ccccc1C2=O`, the outcome was “inactive”.
`Cc1ccc2ncccc2c1` was tested, and the outcome was “inactive”.
In the case of `CCCCCCCCCCCCCCCCCC(=O)O`, the outcome was “inactive”.
With `CCCCN(CCCC)CCCC` the outcome was “inactive”.
`CC1(C)CC(N=C=O)CC(C)(CN=C=O)C1` (stereo unspecified) was tested, and the outcome was “inactive”.
`NS(=O)(=O)c1cc2c(cc1Cl)NCNS2(=O)=O` was tested, and the outcome was “inactive”.
`COc1ccc(C)cc1N` was tested, and the outcome was “inactive”.
For `COc1cc(S(=O)(=O)O)c(C)cc1N=Nc1c(O)ccc2cc(S(=O)(=O)O)ccc12`, the outcome was “inactive”.

What follows are compounds tested against Retinoic acid receptor RXR-alpha (Homo sapiens) (UniProt P19793) (assay: ATG_RXRa_TRANS: Attagene TRANS-FACTORIAL HepG2 Assay for human Retinoid X Receptor alpha (RXRa) (AID 2283012)).
Sequence of Retinoic acid receptor RXR-alpha (Homo sapiens) (P19793 whole entry, looked up, the tested form may be a part): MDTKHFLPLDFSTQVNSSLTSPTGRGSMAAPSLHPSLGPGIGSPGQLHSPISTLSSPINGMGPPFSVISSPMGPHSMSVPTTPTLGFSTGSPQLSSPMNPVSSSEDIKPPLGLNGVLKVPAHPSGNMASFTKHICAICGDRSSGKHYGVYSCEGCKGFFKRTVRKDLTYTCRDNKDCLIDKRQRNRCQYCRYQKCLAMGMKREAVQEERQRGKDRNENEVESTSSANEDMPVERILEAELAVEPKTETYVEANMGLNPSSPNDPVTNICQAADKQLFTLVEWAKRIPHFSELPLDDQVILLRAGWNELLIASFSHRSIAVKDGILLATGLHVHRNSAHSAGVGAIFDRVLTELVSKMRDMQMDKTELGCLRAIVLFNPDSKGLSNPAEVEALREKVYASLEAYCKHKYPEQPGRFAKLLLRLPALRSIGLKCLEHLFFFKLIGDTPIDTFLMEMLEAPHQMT
Method in brief: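 Measures exogenous chimeric NR-GAL4 activity in transfected HepG2 liver cells after 24 h of dosing. Induced reporter mRNA was detected by RT-PCR with capillary electrophoresis, and gain of signal was analysed against DMSO.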
In the case of `Cc1cccc(C)c1O`, the outcome was “inactive”.
For `CCCCCCOCCO`, the outcome was “inactive”.
In the case of `C1CCC(SSC2CCCCC2)CC1`, the outcome was “inactive”.
`Cc1cccc([N+](=O)[O-])c1C` was tested, and the outcome was “inactive”.
With `CNCc1cc(F)ccc1Oc1ccc(Cl)c(Cl)c1` the outcome was “inactive”.
`Nc1ccc(S(=O)(=O)c2ccc(N)cc2)cc1` was tested, and the outcome was “inactive”.
`COc1cccc2c1C(=O)c1c(O)c3c(c(O)c1C2=O)C[C@@](O)(C(=O)CO)C[C@@H]3O[C@H]1C[C@H](N)[C@H](O)[C@H](C)O1` was tested, and the outcome was “inactive”.
For `Cc1ccc(C(C)C)c(O)c1`, the outcome was “inactive”.
In the case of `COc1cc(/C=C/C(=O)CC(=O)/C=C/c2ccc(O)c(OC)c2)ccc1O`, the outcome was “inactive”.
`Cc1oc(-c2ccccc2)nc1CCOc1cccc2c1ccn2CCC(=O)O` was tested, and the AC50 was 44.9 µM (active).
For `CC=Cc1ccc(O)c(OC)c1`, the outcome was “inactive”.
For `CCOC(=O)C(C)(C)Oc1ccc(Cl)cc1`, the outcome was “inactive”.
For `Cc1ccc(N(C)C)cc1`, the outcome was “inactive”.
For `Cc1cc(NC(=O)C(=O)O)cc(C)c1Oc1ccc(O)c2c1CCC2`, the outcome was “inactive”.
`Nc1ccc2c(c1)C(=O)c1ccccc1C2=O` was tested, and the outcome was “inactive”.
For `CCCCCCCCCCCCCO`, the outcome was “inactive”.
With `NS(=O)(=O)c1cc2c(cc1Cl)NCNS2(=O)=O` the outcome was “inactive”.
With `COc1cc(S(=O)(=O)O)c(C)cc1N=Nc1c(O)ccc2cc(S(=O)(=O)O)ccc12` the outcome was “inactive”.
